A selection: hits, their analogues and other compounds. The true share with any hit is near 0.43%.
N370S GC mod: qHTS Assay for Inhibitors and Activators of N370S glucocerebrosidase as a Potential Chaperone Treatment of Gaucher Disease | Lysosomal acid glucosylceramidase (Homo sapiens), P04062 | N370S GC spleen homogenate, 4MU-glucoside fluorescence | Potency, µM (top dose mostly 59.4 µM), actives largely listed as inhibitors | 0.092% of 330,000 active
aGal spleen mod: qHTS Assay for Inhibitors and Activators of Human alpha-Galactosidase From Spleen Homogenate; Alpha-galactosidase A (Homo sapiens), P06280; human spleen homogenate, 4MU-alpha-Gal fluorescence, 40 min; Potency, µM (highest dose often 80 µM), most hits filed as inhibitors; 0.008% of 240,000 active
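Human spleen homogenate (1 ug) was the enzyme source, with 4-methylumbelliferyl-alpha-D-galactopyranoside (1 mM final) in pH 5.0 citrate buffer with 0.01% Tween-20. Compounds were titrated; after 40 min at 37C, NaOH/glycine stop, 4-MU fluorescence read; AC50 from Hill fits.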
GAA glycogen mod: qHTS Assay for Inhibitors and Activators of Human alpha-Glucosidase Cleavage of Glycogen | AID 2100, 2009 | Potency, µM (series often up to 76.4 µM), usual class: inhibitors | Lysosomal alpha-glucosidase (Homo sapiens), P10253 | recombinant GAA, glycogen substrate, Amplex Red glucose oxidase fluorescence | 0.38% of 300,000 active;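 note: the screen sought inhibitors and activators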
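qHTS, 1536-well; enzyme 4 nM final; cpd up to 77 uM; substrate bovine liver glycogen 30 ug; 50 mM citrate/phosphate pH 5.0, 0.01% Tween-20; 37 C, 40 min; Amplex Red detection 45 min RT; Hill fit → AC50.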
aGlu spleen mod: qHTS Assay for Inhibitors and Activators of Human alpha-Glucosidase From Spleen Homogenate. Lysosomal alpha-glucosidase (Homo sapiens), P10253. human spleen homogenate, 4-MU-alpha-glucoside fluorescence. Potency, µM (doses to about 79.9 µM), most hits filed as inhibitors. 0.006% of 240,000 active. AID 2112, 2009
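Enzyme source: human spleen homogenate, 1 ug/well. Buffer 50 mM citric acid/K phosphate pH 5.0, 0.01% Tween-20. 4-MU-alpha-glucoside 1 mM; 37 C x 40 min; NaOH/glycine stop; fluorescence.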
GLA inh pH 4.5: qHTS Assay for Inhibitors of Human alpha-Galactosidase at pH 4.5; Alpha-galactosidase A (Homo sapiens), P06280; purified enzyme, 4-MU-alpha-Gal fluorescence, pH 4.5; activity change, negative = inhibition, % at 105 µM; 230,000 tested, under 10 active
GAA inhib: qHTS Assay for Inhibitors of Human alpha-Glucosidase as a Potential Chaperone Treatment of Pompe Disease. Lysosomal alpha-glucosidase (Homo sapiens), P10253. purified human GAA, 4-MU-alpha-glucoside fluorescence. Potency, µM (series often up to 76.9 µM), usual class: inhibitors. 0.005% of 200,000 active. AID 1466, 2008
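AC50 values come from Hill fits of compound titrations (up to 77 uM) against 4 nM human enzyme. Substrate 4-methylumbelliferyl-alpha-D-pyranoside at 400 uM, pH 5.0 citrate buffer, 20 min room temperature; fluorescence Ex 365/Em 440 after alkaline stop.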
Of the large screens only hits and unclear results are named; the others gave an inactive call. Calls come from the whole dose curve; as a rule, active = well fitted curve in the direction sought with a large enough effect; inconclusive = small, poorly fitted or top-dose-only effect, or another doubt; inactive = no such curve, though single readings can be large; an effect the other way counts as inactive or inconclusive.

CCCCCCCCCCCC[N+](C)(C)CCOc1ccccc1	N370S GC mod 4.47µM (no result: GAA glycogen mod, GLA inh pH 4.5, GAA inhib)
CN1CC(C(=O)c2ccc(Cl)cc2)C(c2ccc(Cl)cc2Cl)C1 (stereo unspecified)	N370S GC mod 17.8µM (no result: aGal spleen mod, aGlu spleen mod, GLA inh pH 4.5, GAA inhib)
CN1CC(C(=O)c2ccc(Cl)cc2)C(c2ccc(N(C)C)cc2)C1 (stereo unspecified)	GAA inhib inconclusive
CC1(C)C2C[C@@H](O)[C@]3(C)C(CC[C@@]4(C)[C@H](c5ccoc5)C[C@H]5O[C@]543)[C@@]2(C)[C@@H](O)C[C@H]1O (stereo partly specified)	none (no result: GAA glycogen mod, GAA inhib)
CN1CCN(c2ccc3nccnc3c2)CC1	aGal spleen mod 35.5µM, aGlu spleen mod inconclusive

Screening results from PubChem.
